Experimental data as given in PubChem BioAssay AID1851 (National Center for Advancing Translational Sciences (NCATS), 2009).
Values joined by “and” are separate entries in the source; they are usually repeats but may differ in a detail not shown here. Identical values can stand only once. The campaign covered roughly 16,000 compounds. About 4,000 (25%) were called active. Not shown: some 26% with an inconclusive outcome. Calls come from the whole dose curve; as a rule, active = well fitted curve in the direction sought with a large enough effect; inconclusive = small, poorly fitted or top-dose-only effect, or effect the other way; inactive = no such curve, though single readings can be large or run the other way. These entries were drawn from the full list. Some structures have more than one record in an assay (separate samples or runs), and their calls can disagree.

Molecular target: Cytochrome P450 2C9 (Homo sapiens) (UniProt P11712)
Assay: Cytochrome panel assay with activity outcomes
Conditions: recombinant CYP, pro-luciferin dealkylation, luminescence, p450-cyp2c9; series mostly up to 57.1 µM; activity, negative = inhibition: at the top concentration
% is set by controls: 0 for no effect and ±100 for the full control effect.

Sequence of Cytochrome P450 2C9 (Homo sapiens) (P11712 whole entry, looked up): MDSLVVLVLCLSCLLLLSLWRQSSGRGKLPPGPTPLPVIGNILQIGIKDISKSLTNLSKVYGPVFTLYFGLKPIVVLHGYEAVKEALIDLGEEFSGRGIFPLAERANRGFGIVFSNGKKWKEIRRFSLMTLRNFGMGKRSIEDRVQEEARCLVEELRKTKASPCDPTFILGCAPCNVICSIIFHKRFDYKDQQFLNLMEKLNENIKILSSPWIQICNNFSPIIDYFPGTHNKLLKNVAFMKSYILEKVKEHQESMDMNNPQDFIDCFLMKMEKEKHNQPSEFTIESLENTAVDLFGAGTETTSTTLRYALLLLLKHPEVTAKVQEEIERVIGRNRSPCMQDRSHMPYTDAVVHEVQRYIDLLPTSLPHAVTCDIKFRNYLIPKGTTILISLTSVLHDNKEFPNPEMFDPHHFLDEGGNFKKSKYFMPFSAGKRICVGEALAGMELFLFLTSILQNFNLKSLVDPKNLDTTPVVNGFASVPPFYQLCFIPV

Compound | AC50 | activity, negative = inhibition
c1ccc([C@H]2CNCc3ccccc32)cc1 |  | 21.5% (inactive)
O=c1cc(-c2ccc(O)c(O)c2)oc2cc(O)cc(O)c12 |  | -26.3% [at 25.6 µM] (inactive)
CC(C)C(=O)N1C2CCC1CC(O)(c1ccc(F)cc1)C2 (configuration not stated) |  | -8.36% (inactive)
O=C(CCN1CC2CCC(CC2)C1)c1cccs1 |  | -7.86% [at 11.4 µM] (inactive)
C[C@H](CCC(=O)O)[C@H]1CC[C@]2(C)[C@@H]3C(=O)C[C@H]4C(C)(C)[C@@H](O)CC[C@]4(C)[C@H]3C(=O)C[C@@]12C |  | -0.996% [at 11.4 µM] (inactive)
O=C(NC1CCCCC1)NC1CC2CCC(C1)N2Cc1nnnn1Cc1ccc2c(c1)OCO2 (configuration not stated) | 14.1 µM (active) | 
CSC([N-]/N=C/c1cccc(C)n1)=[S]=[Cu].CS[C@H]([S-])[N-]/N=C/c1cccc(C)n1 | 0.251 µM (active) | 
O=C(Oc1ccccc1)N1CCC2(CCN(Cc3ccccc3)CC2)CC1 |  | 7% (inactive)
NCCc1ccc(S(=O)(=O)O)cc1[N+](=O)[O-] |  | 8.12% [at 11.4 µM] (inactive)
Cc1nc(N)sc1CCN |  | -3.11% (inactive)
C[C@@]12CC[C@H](O)C[C@@H]1CC[C@H]1[C@@H]2C[C@@H](O)[C@]2(C)[C@@H](C3=CC(=O)OC3)CC[C@]12O |  | 4.33% [at 25.6 µM] (inactive)
COC(=O)[C@H]1C(=O)c2ccccc2O[C@@](C(=O)OC)(c2ccccc2)[C@@H]1c1ccccc1 |  | -6.83% [at 11.4 µM] (inactive)
CC[n+]1c(/C=C/N(C)c2ccccc2)sc2ccc(Cl)cc21 |  | -6.79% (inactive)
CC(C)(C)CC(=O)NC(=S)Nc1ccccc1C(F)(F)F | 2.51 µM (active) | 
NCCSC(c1ccccc1)c1ccccc1 | 1 µM (active) | 
Nc1nc(N)c(N=Nc2ccc([As](=O)(O)O)cc2)c(=O)[nH]1 |  | 3.51% [at 11.4 µM] (inactive)
CC[C@@]1(c2ccc(N)cc2)CCC(=O)NC1=O |  | inactive
Cc1nc2ccccc2c(=O)n1-n1cnnc1 |  | -22.4% (inactive)
CC[C@]1(c2cccc(O)c2)CCCCN(C)C1 |  | 5.89% [at 25.6 µM] (inactive)

Compound | AC50 | activity, negative = inhibition
COc1cc2cc(c1Cl)N(C)C(=O)C[C@H](OC(=O)C(C)C)[C@]1(C)O[C@@H]1[C@@H](C)[C@H]1C[C@](O)(NC(=O)O1)[C@@H](OC)/C=C\C=C(\C)C2 |  | 8.76% [at 11.4 µM] (inactive)
CS(=O)(=O)O[C@H]1CN2CCC1CC2 |  | 8.53% [at 11.4 µM] (inactive)
CCCC[N+]1(C)[C@@H]2CC(OC(=O)[C@@H](CO)c3ccccc3)C[C@H]1[C@H]1O[C@H]12 (some centres not stated) |  | 25.2% (inactive)
C[C@](N)(CCP(=O)(O)O)C(=O)O |  | 7.57% (inactive)
O=[As](O)(O)c1ccc2nc3cc([As](=O)(O)O)ccc3nc2c1 |  | 1.65% [at 11.4 µM] (inactive)
CN1CCC2(CC1)CCN(C(=O)Oc1ccccc1)CC2 |  | 2.84% (inactive)
C=C(CC1(CNP(=O)(c2ccccc2)c2ccccc2)CC1)c1ccccc1 | 10 µM (active) | 
S=C(S)N1CCCC1 | 20 µM (active) | 
COC(=O)C1=Nc2ccccc2/C1=C\c1c(O)n(-c2ccc(OC)cc2)c(=O)[nH]c1=O | 1.26 µM (active) | 
O=C(O)Cc1cccnc1C(=O)O |  | -11.6% (inactive)
c1ccc(CN2CCCC3(CCNCC3)C2)cc1 |  | -5.12% (inactive)
CCSCC[C@H](N)C(=O)O |  | -1.99% [at 11.4 µM] (inactive)
CC1=NN=C(c2ccc(N)cc2)c2cc3c(cc2C1)OCO3 | inactive and 1.26 µM (active) | 
CN1Cc2c(ccc3c2OCO3)[C@@H]2[C@@H](O)Cc3cc4c(cc3[C@@H]21)OCO4 |  | 5.43% [at 25.6 µM] (inactive)
N[C@H](Cc1c[nH]c2ccccc12)P(=O)(O)O |  | 5.69% [at 11.4 µM] (inactive)
CC(=O)C1=C(O)[C@@H]2[C@@H]3c4c[nH]c5cccc(c45)C[C@@H]3C(C)(C)N2C1=O | 31.6 µM (active) | 
CC(=O)[C@@H]1CC[C@H]2[C@H]3CC[C@H]4C[C@@H](O)CC[C@]4(C)[C@@H]3CC[C@]12C | 2 µM (active) | 
O=C(Oc1ccccc1)N1CCC2(CCN(Cc3nccs3)CC2)CC1 |  | 19.4% (inactive)
CC(C)CN1CCC2(CC1)CCN(C(=O)Oc1ccccc1)CC2 |  | -0.61% (inactive)

Compound | AC50 | activity, negative = inhibition
c1ccc2c([C@@H]3CCN(CCN4CCOCC4)C3)c[nH]c2c1 |  | -7.99% [at 11.4 µM] (inactive)
N[C@H](Cn1ccc(=O)[nH]c1=O)C(=O)O |  | -9.73% (inactive)
CCCn1c(C)c(C(=O)c2ccc3ccccc3c2)c2ccccc21 |  | inactive
CN(C)CS/C(N)=N/[C@H](O)C(Cl)(Cl)Cl |  | -28.6% [at 11.4 µM] (inactive)
C[C@@]12CCC(=O)C=C1C=C[C@H]1[C@H]3CC[C@](O)(CCC(=O)O)[C@]3(C)CC[C@@H]12 |  | 12.2% [at 25.6 µM] (inactive)
C[C@@]12CC(=O)[C@H]3[C@@H](CCC4=CC(=O)CC[C@]43C)[C@H]1CCC2=O |  | 13% [at 25.6 µM] (inactive)
CNC[C@H](O)c1ccc(O)c(OC)c1 |  | -14.4% [at 25.6 µM] (inactive)
CC[C@H](C)C(=O)O[C@@H]1[C@H](O)[C@@H]2[C@H](CN3C[C@@H](C)CC[C@@H]3[C@@]2(C)O)[C@@H]2C[C@@]34O[C@@]5(O)[C@@H](OC(=O)[C@](C)(O)CC)CC[C@@]3(C)[C@H]5[C@H](OC(C)=O)[C@@H](OC(C)=O)[C@H]4[C@]12O |  | 23.1% [at 25.6 µM] (inactive)
O=C(c1cc(-c2ccccc2)nc2ccccc12)N1CCC2(CC1)OCCO2 | 28.2 µM (active) | 
O=C(O)C[O][Sb][O]CC(=O)O |  | 3.17% [at 11.4 µM] (inactive)
CCC(=Nc1cc(OC)ccc1OC)c1c(O)[nH]c(=O)[nH]c1=O |  | -27.4% (inactive)
CCN1C[C@@]2(COC)CC[C@H](O)[C@@]34[C@@H]2C[C@@H]([C@@H]13)[C@]1(O)C[C@@H](OC)C2C[C@H]4[C@H]1[C@H]2OC(C)=O |  | -9.7% [at 25.6 µM] (inactive)
O=[N+]([O-])c1ccc(S(=O)(=O)Cc2ccccc2)c([N+](=O)[O-])c1 | 3.16 µM (active) | 
COc1cc2c(cc1OC)[C@@]13CCN4CC5=CCO[C@H](CC(=O)O)[C@@H]([C@H]1N2)[C@H]5C[C@H]43 |  | -2.18% [at 11.4 µM] (inactive)
NNC(=O)c1ccc(O)cc1 |  | 10.6% (inactive)
CC(C)CNCCc1ccccn1 |  | -0.994% [at 11.4 µM] (inactive)
CCc1cc2c(nc1CC)CCN(CC/C(C)=N/OC)C2 |  | 7.8% [at 11.4 µM] (inactive)
C[C@@]12CC[C@@H]3c4ccc(O)cc4C[C@H](CCCCCCCCCS(=O)CCCC(F)(F)C(F)(F)F)[C@H]3[C@@H]1CC[C@@H]2O (some centres not stated) |  | -9.41% (inactive)
O=[N+]([O-])c1cc(O)c(O)c([N+](=O)[O-])c1 | 0.794 µM (active) | 
